Laboratory results as given in PubChem BioAssay AID1085 (Emory University Molecular Libraries Screening Center, 2008).
Screen size: about 220,000 compounds; about 930 (0.42%) were called active. The sample as a whole holds a higher share of actives than the screen did. A number with no mark means an inactive call. Rule as the data show it: active = inhibition above about 50%; inactive = the rest.

biological target: Glycoprotein 42 (Epstein-Barr virus (strain AG876)) (UniProt Q1HVG2); assay: EBV glycoprotein 42 binding blockers – biochemical, uHTS, fluorescence polarization, primary screen (AID 1085); details: Fluorescence polarization binding assay, mP read-out; hits give high values; tested at 21.74 µM
Sequence (Q1HVG2 whole entry, looked up): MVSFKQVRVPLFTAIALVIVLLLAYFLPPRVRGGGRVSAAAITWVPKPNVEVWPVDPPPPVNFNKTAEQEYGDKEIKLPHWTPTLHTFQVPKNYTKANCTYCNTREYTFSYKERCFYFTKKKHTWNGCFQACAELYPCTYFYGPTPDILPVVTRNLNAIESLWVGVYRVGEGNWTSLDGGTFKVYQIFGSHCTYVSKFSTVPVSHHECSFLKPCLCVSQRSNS

Compound | inhibition
COC(=O)c1sc(=S)n(-c2ccccc2)c1N | -22.9%
COc1ccc(/C=N/n2c(C)cc(C)cc2=O)cc1 | 1.02%
[O-][N+]12CCCCC1CCCC2CO (centres undefined) | -12%
Cn1c(=O)n(C)c2cc(/C=N/NC(=O)c3cccc(Br)c3)ccc21 | -5.32%
Cc1c(C(=O)Nc2cccc(Cl)c2)cn2c(nc3ccccc32)c1C#N | -23.4%
N#C/C(=C(/O)Cc1cccc2ccccc12)c1nc2ccccc2s1 | 4%
O=C(NCc1ccccn1)c1ccc2nc(-c3ccco3)c(-c3ccco3)nc2c1 | 33.5%
Brc1ccc(-c2csc(N/N=C/c3cccnc3)n2)cc1 | 2.77%
O=C(NC1CC1)C1=C[C@H](c2c[nH]c3ccccc23)C[C@H](OCc2ccc(CO)cc2)O1 | -3.29%
COc1ccc(Cc2nnc(NC(=O)Cc3cccs3)s2)cc1 | 73.9% (active)
Cc1cccc(N)c1SC1CCCCC1O (centres undefined) | -8.15%
COc1ccc(OCC(=O)NN2Cc3ccccc3C2=N)cc1 | -18.4%
CC(=O)Nc1ccc(NC(=O)c2sc3nc4c(c(-c5ccc(C)cc5)c3c2N)CCC4)cc1 | -13.2%
Cc1cc(F)ccc1S(=O)(=O)Nc1ncnc2scc(-c3ccc(F)cc3)c12 | 9.65%
COC(=O)C1=C(C)Nc2ncnn2C1c1ccco1 (centres undefined) | 6.95%
COCCNC(=O)Nc1ccc2nc(-c3ccco3)c(-c3ccco3)nc2c1 | 52.7% (active)
Oc1c(Cl)cc(Cl)c(Cl)c1Cc1c(O)c(Cl)cc(Cl)c1Cl | 59.7% (active)
CCOCCCNC(=S)N1CCC(NC(=O)C2CCCCC2)CC1 | -2.69%
CC(=O)c1ccccc1NC(=O)CC1(CC(=O)O)CCCCC1 | -14.7%
O=C(COC(=O)/C=C/c1ccc(S(=O)(=O)N2CCCCCC2)cc1)NCc1ccccc1Cl | -7.1%
CCN(c1ccc(NC(=O)COC(=O)CCc2nc3ccccc3n2-c2ccccc2)cc1)C(C)C | -13%
Cc1sc2nc(CC(N)=O)[nH]c(=O)c2c1-c1ccccc1 | -7.12%
CC(C)CNC(=O)COC(=O)c1ccccc1OCC(=O)Nc1ccc(Br)cc1 | -2.14%
CCOC(=O)c1ccc[n+](CC(=O)Nc2ccccc2OC(F)F)c1 | -15.4%
